The panel holds about 83,000 compounds, 20% with a hit somewhere; the sample as a whole holds those more often.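 Single-concentration screen, 48 h exposure, 96-well plates. Endpoint: percent growth. Below 10 = active.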 Unmarked numbers belong to inactive results. The source made the active and inactive calls.
Experiments:
Assay in all cases: NCI-60 one-dose screen, 48 h (100 = growth as untreated, 0 = no growth, -100 = all killed)
Details in all cases: 10 µM unless noted
[1] = system: SK-MEL-2 melanoma
[2] = system: EKVX NSCLC
[3] = system: SN12C renal
[4] = system: UO-31 renal
[5] = system: TK-10 renal
[6] = system: ACHN renal
[7] = system: CAKI-1 renal
[8] = system: A498 renal
[9] = system: CCRF-CEM leukemia
[10] = system: MOLT-4 leukemia
[11] = system: SR leukemia
[12] = system: RPMI-8226 leukemia
[13] = system: OVCAR-8 ovarian
[14] = system: OVCAR-5 ovarian
[15] = system: OVCAR-4 ovarian
[16] = system: SK-OV-3 ovarian
[17] = system: IGROV1 ovarian
[18] = system: OVCAR-3 ovarian
[19] = system: HS 578T breast
[20] = system: NCI/ADR-RES ovarian

SMILES	growth [1]	growth [2]	growth [3]	growth [4]	growth [5]	growth [6]	growth [7]	growth [8]	growth [9]	growth [10]	growth [11]	growth [12]	growth [13]	growth [14]	growth [15]	growth [16]	growth [17]	growth [18]	growth [19]	growth [20]
Nc1nc(=O)n([C@H]2C[C@H](O)[C@@H](CO)O2)cc1C=O	109%	112%	-19.5% (active)	101%	108%	107%	82.1%	121%	57.7%	92%	107%	110%	11.3%	94.2%	78.1%	116%	106%	116%	129%	9.49% (active)
CCOC(=O)C1=C(C)NC(C)=C(C(=O)OC(C)C)C1c1cccc(C#N)c1 (stereo not given)	106%	90.7%	97.8%	93.3%	106%	96.7%	84.7%	83.9%	103%	88.8%	90.9%	108%	103%	99.1%	104%	132%	103%	105%	98%	95%
C(=N\Nc1nc(N/N=C/c2ccc3c(c2)OCO3)nc(N2CCCCC2)n1)/c1ccc2c(c1)OCO2	103%	93.7%	79.7%	74.4%	121%	94.9%	98.9%	51.7%	20.4%	56.3%	0.113% (active)	56.2%	90.1%	118%	110%	140%	76.9%	105%	104%	85.5%
CCOC(=O)c1c(NC(=O)c2cccc(C(F)(F)F)c2)sc2c1CCC(=O)C2	71.9%	39.4%	42.9%	7.65% (active)	54.9%	8.52% (active)	23.9%	106%	8.47% (active)	36.8%	8.07% (active)	7.65% (active)	19.7%	40.4%	0.236% (active)	82.4%	18.4%	25.8%	36.5%	12.5%
CC(C)(O)c1cncc(-c2ccc3ncc(C#N)c(N4CCc5cc(F)c(Cl)cc54)c3c2)c1	-5.06% (active)	-10.5% (active)	17.1%	-2.66% (active)	14.3%	6.6% (active)	0.608% (active)	-18.3% (active)	20.5%	5.17% (active)	11.8%	13.5%	11.1%	16.7%	-1.6% (active)	-22.1% (active)	-14.5% (active)	9.12% (active)	-28% (active)	14.8%
Cc1csc(/N=C(N)/N=C(\N)c2cccc(Br)c2)n1	101%	88.9%	90.7%	86.4%	149%	97.7%	85.7%	81.5%	98.6%	96.5%	66.9%	102%	96.5%	102%	95.5%	91.5%	81.4%	107%	95.1%	72.7%
COc1ccc(Cn2cc(C#N)c(N)c2C(C)=O)cc1	106%	104%	89.8%	95.9%	99.8%	103%	93.6%	83.9%	94.7%	101%	122%	105%	111%	106%	92.9%	105%	106%	108%	102%	104%
Nc1ncc(-c2ccc3ncnc(NCc4ccccc4)c3c2)cn1	71%	23.5%	29.5%	15.1%	-7.11% (active)	25.2%	17.4%	22.4%	42.3%	17.7%	42.2%	31.5%	54.3%	36.7%	57.8%	39.5%	-8.67% (active)	45.9%	14.7%	69%
C#CCOc1cccc(/C(N)=N/C(N)=N/c2nc3ccccc3s2)c1	103%	73.8%	66%	91.8%	148%	81.4%	73.5%	122%	76.5%	71.8%	34.5%	83.2%	67.9%	111%	102%	133%	65.7%	104%	108%	59.1%
CC1=C(C)C(=O)C(Nc2cccc(C(=O)OC(C)(C)C)c2)=C(Cl)C1=O	95.8%	90.2%	84.1%	86.5%	116%	79.6%	76.1%	59.8%	21.9%	45.3%	16.3%	10.3%	92.9%	106%	80.2%	103%	12.4%	101%	97.2%	97.6%
COc1cc(-c2nc(-c3ccccc3)[nH]c2-c2ccnc(NCCCNS(=O)(=O)c3ccc(C)cc3)n2)ccc1F	104%	74.5%	89.3%	78.6%	123%	84.6%	105%	84.1%	56.9%	45.1%	89.4%	54%	83.8%	119%	108%	148%	95.2%	119%	107%	89.8%
CN1CCN(c2ccc(Nc3nc(NCCCNS(=O)(=O)c4ccc(C(F)(F)F)cc4)c4sccc4n3)cc2)CC1	-91% (active)	0.826% (active)	-60.2% (active)	-85% (active)	-34.4% (active)	-74.3% (active)	-76.9% (active)	-87% (active)	6.25% (active)	0.188% (active)	7.01% (active)	-9.61% (active)	-72.2% (active)	-3% (active)	-35% (active)	-37% (active)	-6.63% (active)	-74.1% (active)	-35% (active)	-2.63% (active)
O=C(CSc1nc2ccccc2c(=O)n1-c1ccc(Cl)cc1)N/N=C/c1ccc(Oc2ccc(Cl)cc2)cc1	54.3%	40.8%	45.3%	93.1%	39.7%	63.5%	33%	-42.3% (active)	-2.67% (active)	-25.1% (active)	32.9%	24.7%	13.4%	70.6%	1.7% (active)	33.8%	20.6%	87.3%	21.4%	15.7%
Cc1cc(NS(=O)(=O)c2ccc(NC(=O)CSc3nc4ccccc4c(=O)n3-c3ccccc3)cc2)no1	109%	96.8%	101%	85.9%	108%	98.1%	94.9%	99.6%	96.8%	107%	97.9%	110%	102%	92.7%	102%	106%	97.6%	109%	93.3%	102%

From PubChem BioAssay (NCI)
